From ChEMBL document CHEMBL3988442, “University of Dundee, Small-Polar-MMV Screening Library” (2021)

Assays:
[1] = molecular target: T1, Aspartate--tRNA(Asp/Asn) ligase (Mycobacterium tuberculosis (strain ATCC 25618 / H37Rv)) (UniProt P9WFW3); test: Assay for Asp RNA synthetase-1 from Mycobacterium tuberculosis; type: functional; set-up: scale not given: direction of the effect not stated beside the values; details: 30 µM; also: in the data most compounds retested in dose-response had high values
T1 sequence (whole entry): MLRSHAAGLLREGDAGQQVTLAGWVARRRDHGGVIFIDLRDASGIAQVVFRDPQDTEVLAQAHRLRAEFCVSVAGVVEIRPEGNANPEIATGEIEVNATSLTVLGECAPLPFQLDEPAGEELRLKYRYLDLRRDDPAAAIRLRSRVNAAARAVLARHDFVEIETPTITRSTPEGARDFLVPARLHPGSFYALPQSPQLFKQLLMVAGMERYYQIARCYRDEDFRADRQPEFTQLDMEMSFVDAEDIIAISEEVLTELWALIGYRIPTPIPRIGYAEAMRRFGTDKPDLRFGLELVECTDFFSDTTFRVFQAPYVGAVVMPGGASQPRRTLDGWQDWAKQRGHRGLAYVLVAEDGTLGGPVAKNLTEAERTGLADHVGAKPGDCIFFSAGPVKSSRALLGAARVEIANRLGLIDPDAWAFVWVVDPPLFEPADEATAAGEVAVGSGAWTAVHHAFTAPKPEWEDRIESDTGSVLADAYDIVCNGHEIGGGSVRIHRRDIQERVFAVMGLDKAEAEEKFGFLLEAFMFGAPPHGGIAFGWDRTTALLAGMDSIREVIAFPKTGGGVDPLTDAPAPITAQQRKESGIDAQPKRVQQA

[2] = molecular target: Shiga toxin 2 (Escherichia coli O157:H7) (UniProt P09385+P09386); test: E. coli 0.157:H7 Shiga Toxin SOP - stx2 screening assay; type: functional; set-up: scale not given: direction of the effect not stated beside the values; details: 30 µM

Row | Structure (SMILES) | Percent Effect [1] | Percent Effect [2]
1 | Cc1cnn(CC(C)NCc2nc(-c3ccco3)no2)c1 (configuration not stated) | -4.9% | 2.91%
2 | CCc1nnc(CNCC2CCN(CC(O)c3ccccc3)CC2)o1 (configuration not stated) | -2.95% | -40.8%
3 | Cc1cnc(C(=O)N2CCCN(Cc3csc(C)n3)CC2)cn1 | -0.524% | -41.5%
4 | O=C(NCC1CC1)[C@H]1C[C@H]2OCC[C@H]2N(Cc2ccoc2)C1 | 2.61% | -11.8%
5 | CS(=O)(=O)NC[C@]12COC[C@H]1CN(C(=O)c1ccccc1)C2 | -2.14% | -16.8%
6 | Cc1ccc(NC2CCN(C(=O)c3cccc4ncccc34)CC2)nn1 | 3.98% | -2.02%
7 | CCn1c(NCc2ccco2)nc2c(C)nn(C)c2c1=O | -3.66% | -41.1%
8 | COCCN1CCC(CN(CC2CCCO2)C(=O)CCNC(C)=O)CC1 (configuration not stated) | -0.167% | -3.65%
9 | Cc1cc(C)n(C2CCCN(C(=O)c3cc(C4CC4)on3)C2)n1 (configuration not stated) | -7.81% | -32.5%
10 | Cc1noc(C)c1-c1cncc(C2CCCN2Cc2ccncc2)n1 (configuration not stated) | 1.92% | -6.19%
11 | Cc1ccn(-c2ccccc2NCc2ncc[nH]2)n1 | -0.604% | -13.8%
12 | CC(=O)N1CCCN(Cc2csc(-c3ncccn3)n2)CC1 | 5.15% | -13%
13 | CCc1nccn1C1CCCN(C(=O)c2cc3nc(C)ccc3o2)C1 (configuration not stated) | -2.42% | 20.3%
14 | CCc1nc(CN(CC(N)=O)C(C)C)cs1 | 0.799% | -3.84%
15 | Cc1ncsc1C(=O)Nc1cccc(OCC(F)F)n1 | -0.449% | 1.86%
16 | CC(=O)N1N=C(c2ccccc2)OC1C(=O)NCCC1=CCCCC1 (configuration not stated) | 0.28% | 22.5%
17 | CNC(=O)CS(=O)(=O)Cc1coc(-c2ccc(F)cc2)n1 | -1.26% | -3.77%
18 | Cc1ccc(N2CCCC(NCC(=O)Nc3cc(C)no3)C2)nn1 (configuration not stated) | -0.917% | -55.3%
19 | CCn1cc(NC(=O)C2CCN(CC(=O)N3CCOCC3)CC2)cn1 | -3.23% | 21.6%
20 | COc1ccc(C)cc1C(C)NC(=O)NCCCn1cncn1 (configuration not stated) | 2.78% | -12.9%
21 | O=C(Cc1ccccn1)N1CCc2nc(-c3cnccn3)nc(O)c2C1 | -2.49% | 4.64%
22 | CCS(=O)(=O)Nc1ccn(Cc2cccc(Cl)c2)n1 | 4.7% | -12.9%
23 | COCCOc1ccc(NC(=O)N2CCCC2c2ccncc2)cn1 (configuration not stated) | 0% | 19%
24 | N#CC1(C(=O)N2CCN(Cc3cscn3)CC2)CCCC1 | -0.171% | 9.21%
25 | Cn1ccnc1CN(CCCO)C1CCCc2ccccc21 (configuration not stated) | 3.32% | 8.83%
26 | Cc1nnc2n1CCN(Cc1csc(Cc3ccccc3)n1)C2 | -4.28% | 1.17%
